PubChem BioAssay (EPA / NIEHS)
Results filed as inconclusive are left out. The source made the active and inactive calls. The calls were made as follows, unless noted: active = hit-call score of the fitted dose curve at least 0.9, where 1 is the maximum; inactive = score below 0.9.

Legend:
[1] = CCTE_Mundy_HCI_Cortical_Synap_Neur_Matur_SynapseCount: CCTE's Synaptogenesis and Neurite Maturation Assay in rat cortical cells for Synapse Count, Mundy Lab (AID 2284218)
Method in brief: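 Synapse count per neuron is measured in rat cortical neurons exposed to chemicals between DIV 7 and DIV 12, with glial growth arrested by AraC at DIV 5. Synaptophysin and MAP2 staining is imaged automatically; activity is fitted relative to DMSO.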

[2] = CCTE_Mundy_HCI_Cortical_Synap_Neur_Matur_CellBodySpotCount: CCTE's Synaptogenesis and Neurite Maturation Assay in rat cortical cells for Cell Body Spot Count, Mundy Lab (AID 2284223)
Method in brief: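 Primary rat cortical cultures, AraC added at DIV 5; dosed DIV 7 through DIV 12 […]. Fixed, stained for MAP2 and synaptophysin with Hoechst; cell body-associated synaptophysin puncta per neuron counted by high-content imaging, loss vs DMSO.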

[3] = UKN4_HCS_LUHMES_cell_viability: Viability Assessment in the University of Konstanz (UKN) Leist Lab Neurite Outgrowth Assay in human LUHMES cells (UKN4) (AID 2284232)
Method in brief: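 Human dopaminergic-model LUHMES neurons were exposed to chemicals for 24 h after a 2-day differentiation. Viability was scored by imaging Hoechst H-33342 staining, with activity fitted in both directions relative to DMSO controls.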

[4] = UKN2_HCS_IMR90_cell_viability: Viability Assessment in the University of Konstanz (UKN) Leist Lab Neural Crest Cell Migration Assay in human induced IMR90 Pluripotent Stem Cells (UKN2) (AID 2284233);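 also: viability of neural crest cells differentiated from IMR90 iPSC measured by calcein-AM fluorescence imaging; cells exposed to compound for 24 h after a 24 h migration phase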
Method in brief: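 iPSC-derived (IMR90) neural crest cells seeded around silicone stoppers on PLO/laminin/fibronectin; after 24 h migration in N2-S with EGF/FGF, chemical added for 24 h. Calcein-AM/Hoechst stained 30 min, high-content imaged; bidirectional fit versus DMSO.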

[5] = CCTE_Mundy_HCI_Cortical_NOG_NeuronCount: CCTE's Neurite Outgrowth Assay in rat cortical cells for Neuron Count, Mundy Lab (AID 2284236; active = hit-call score of the fitted dose curve at least 0.9, where 1 is the maximum;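 also: neurons counted by imaging betaIII-tubulin and Hoechst stained cortical cells; cells exposed to compound for about 48 hours before fixation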)
Method in brief: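 Read-out: neuron number by high-content imaging of betaIII-tubulin (Alexa Fluor-488) and Hoechst-labelled rat primary cortical cells.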

[6] = CCTE_Mundy_HCI_hNP1_Casp3_7: CCTE's Caspase-Glo 3/7 Assay in human neuroprogenitor cells for Apoptosis, Mundy Lab (AID 2284240)
Method in brief: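 Neuroepithelial-lineage stem cells from WA09 embryonic cells were treated with chemicals after 40–44 h of culture. Twenty-four hours later, caspase-3/7 activation was detected luminescently after a 30 min room-temperature reagent step, with DMSO as baseline.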

[7] = CCTE_Mundy_HCI_Cortical_Synap_Neur_Matur_NeuronCount: CCTE's Synaptogenesis and Neurite Maturation Assay in rat cortical cells for Neuron Count, Mundy Lab (AID 2284242; active = hit-call score of the fitted dose curve at least 0.9, where 1 is the maximum;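 also: neuron number from Hoechst nuclei and MAP2 staining by high-content imaging; hits reduce neuron count versus DMSO baseline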)
Method in brief: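 Imaging-based neuron count in rat cortical cultures after chemical exposure from DIV 7 to DIV 12, with AraC added at DIV 5. Activity is fitted relative to DMSO.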

[8] = IUF_NPC2c_oligodendrocyte_migration_120hr: Leibniz Research Institute for Environmental Medicine (IUF) 120-hour Neural Progenitor Cell Migration Assay for Oligodendrocyte Migration (NPC2c) (AID 2284297);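 also: O4-positive oligodendrocyte migration distance divided by radial glia migration distance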
Method in brief: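 Human fetal neural progenitor spheres (0.3 mm) are plated on poly-D-lysine/laminin in N2 differentiation medium and exposed for 120 h, with half-medium renewal at day 3. Oligodendrocyte (O4+) migration distance comes from ICC imaging, normalised to radial glia migration.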

[9] = IUF_NPC2a_radial_glia_migration_120hr: Leibniz Research Institute for Environmental Medicine (IUF) 120-hour Neural Progenitor Cell Migration Assay for Radial Glia Migration (NPC2a) (AID 2284298)
Method in brief: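 Human fetal-cortex neural progenitor spheres (0.3 mm) plated on poly-D-lysine/laminin in N2 differentiation medium, exposed 120 h at 37C with half-medium renewal at day 3. Radial glia migration distance (um) measured from Hoechst-stained nuclei images; DMSO baseline.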

[10] = IUF_NPC2a_radial_glia_migration_72hr: Leibniz Research Institute for Environmental Medicine (IUF) 72-hour Neural Progenitor Cell Migration Assay for Radial Glia Migration (NPC2a) (AID 2284299)
Method in brief: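 Migration out of plated human neural progenitor spheres is scored at 72 h as the distance in um from the sphere core edge to the edge of the migration area. Values are the mean of four manual measurements per well, normalised to DMSO.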

[11] = IUF_NPC2b_neuronal_migration_120hr: Leibniz Research Institute for Environmental Medicine (IUF) 120-hour Neural Progenitor Cell Migration Assay for Neuron Migration (NPC2b) (AID 2284300)
Method in brief: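 0.3 mm hNPC spheres on poly-D-lysine/laminin in N2 differentiation medium exposed 120 h, half-medium refresh day 3; 7 concentrations, DMSO max 0.1%. Neuron (TUBB3) distance from sphere core by ICC imaging, normalised to radial glia migration.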

[12] = IUF_NPC3_neuronal_differentiation_120hr: Leibniz Research Institute for Environmental Medicine (IUF) 120-hour Neuronal Differentiation Assay (NPC3) (AID 2284301)
Method in brief: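 Primary human fetal neural progenitor spheres (GW 16-19, 0.3 mm) plated on poly-D-lysine/laminin in N2 medium, exposed from day 0 for 120 h with half-medium refresh at day 3. TUBB3+ cells as percent of Hoechst nuclei in migration area; DMSO baseline.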

[13] = IUF_NPC4_neurite_length_120hr: Leibniz Research Institute for Environmental Medicine (IUF) 120-hour Neuronal Morphology Assay for Neurite Length (NPC4) (AID 2284302)
Method in brief: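 Human fetal cortex (GW 16-19) neural progenitor spheres, 0.3 mm, were plated on poly-D-lysine/laminin in N2 differentiation medium and exposed from day 0 for 120 h, half-feeding at day 3. Mean TUBB3+ neurite length (µm) came from skeletonized images, relative to DMSO.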

[14] = IUF_NPC4_neurite_area_120hr: Leibniz Research Institute for Environmental Medicine (IUF) 120-hour Neuronal Morphology Assay for Neurite Area (NPC4) (AID 2284305; active = hit-call score of the fitted dose curve at least 0.9, where 1 is the maximum)
Method in brief: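 Human fetal cortex-derived neural progenitor spheres (0.3 mm, GW 16-19) plated on poly-D-lysine/laminin in N2 differentiation medium and exposed from day 0 for 120 h across 7 concentrations plus solvent control. Neurite area is mean pixel area per TUBB3-positive neuron via skeletonization, analysed relative to DMSO.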

[15] = IUF_NPC2-5_cytotoxicity_72hr: Cytotoxicity Assessment at 72 hours in the Leibniz Research Institute for Environmental Medicine (IUF) Neural Progenitor Cell Migration and Differentiation Assay for Cytotoxicity (NPC2-5) (AID 2284306; active = hit-call score of the fitted dose curve at least 0.9, where 1 is the maximum;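 also: LDH release into supernatant measured by resorufin fluorescence marking membrane damage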)
Method in brief: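 Human fetal (GW 16-19) neural progenitor spheres, 0.3 mm, plated on poly-D-lysine/laminin in N2 differentiation medium and exposed from day 0 to 7 concentrations plus solvent control (DMSO ≤0.1%). LDH-dependent resazurin-to-resorufin fluorescence in supernatant at 72 h.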

[16] = IUF_NPC2-5_cytotoxicity_120hr: Cytotoxicity Assessment at 120 hours in the Leibniz Research Institute for Environmental Medicine (IUF) Neural Progenitor Cell Migration and Differentiation Assay (NPC2-5) (AID 2284307; active = hit-call score of the fitted dose curve at least 0.9, where 1 is the maximum)
Method in brief: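 Human fetal (GW 16-19) neural progenitor spheres (0.3 mm) plated on poly-D-lysine/laminin in N2 differentiation medium, exposed 120 h with half-medium renewal at day 3; 7 concentrations plus solvent control, DMSO ≤0.1%. LDH release in supernatant read by resorufin fluorescence.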

[17] = IUF_NPC2-5_cell_number_120hr: Cell Number Assessment at 120 hours in the Leibniz Research Institute for Environmental Medicine (IUF) Neural Progenitor Cell Migration and Differentiation Assay (NPC2-5) (AID 2284308);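 also: count of Hoechst-stained nuclei in migration zone around plated human neural progenitor spheres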
Method in brief: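 Human fetal neural progenitor spheres (0.3 mm) plated on poly-D-lysine/laminin in N2 differentiation medium, exposed five days across 7 concentrations with half-medium refresh at day 3. Hoechst-positive nuclei counted in migration area at 120 h, relative to DMSO.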

[18] = IUF_NPC2-5_viability_120hr: Viability Assessment at 120 hours in the Leibniz Research Institute for Environmental Medicine (IUF) Neural Progenitor Cell Migration and Differentiation Assay (NPC2-5) (AID 2284312)
Method in brief: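 Human fetal (GW 16-19) neural progenitor spheres of 0.3 mm were plated on poly-D-lysine/laminin in N2 differentiation medium and exposed from day 0 for 120 h, with half-medium refresh at day 3. Viability was read as alamar blue resazurin-to-resorufin fluorescence against DMSO.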

[19] = TAMU_PeakParms_SingleDonor1434_Asystole: Texas A&M University (TAMU) 1.5-hr Human Induced Pluripotent Stem Cell (iPSC)-derived Cardiomyocytes Calcium (Ca+2) Flux Assay for Cardiotoxicity: Asystole (quiescence of beating) (AID 2284328; active = hit-call score of the fitted dose curve at least 0.9, where 1 is the maximum)
Method in brief: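 Human iPSC-derived cardiomyocytes (donor 1434) were exposed to 0.2, 1, 10 and 100 uM compound in 0.5% DMSO for 90 min at 37C. Ca2+-dye fluorescence gave average peak frequency; POD is EC95, a 95% beat-rate drop versus DMSO.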

[20] = IUF_NPC1_cytotoxicity_72hr: Cytotoxicity Assessment at 72 hours in the Leibniz Research Institute for Environmental Medicine (IUF) Neural Progenitor Cell Proliferation Assay (NPC1) (AID 2284332; active = hit-call score of the fitted dose curve at least 0.9, where 1 is the maximum;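 also: rising LDH signal means more cytotoxicity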)
Method in brief: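 hNPC spheres (fetal brain, gestational week 16-19) grown under proliferative EGF/FGF conditions, pH 7.2-7.6, were treated continuously for 72 h. Cytotoxicity came from LDH-coupled resazurin fluorescence in each well's supernatant.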

Measured: AC50

CC1(C)[C@H](C(=O)O[C@H](C#N)c2cccc(Oc3ccccc3)c2)[C@@H]1C=C(Br)Br
active: [1] 6.79 µM | [7] 23.9 µM | [9] 0.0654 µM | [10] 0.67 µM | [15] 3.53 µM | [17] 0.461 µM
inactive: all other assays above
